Compounds with a hit are over-represented: about 2.9% of the library has one in this group of screens.
S2 tox = Viability Counterscreen for Primary qHTS for Inhibitors of ATXN expression; S2 cells (HEK-293 line with an ATXN2-luciferase reporter) viability, CellTiter-Fluor protease fluorescence, 24 h; Potency, µM (series often up to 56.7 µM), hits mostly cytotoxic; hit rate 0.49% among 400,000; AID 651635, 2014; also: nearly all actives have a fitted effect of over 40% in size
A549 viability = Nrf2 qHTS screen for inhibitors: counterscreen for cytotoxicity; A549 ARE-Fluc cells, CellTiter-Fluor viability, 18-24 h; AID 504648, 2011; Potency, µM (series often up to 46 µM), usual class: inhibitors; hit rate 0.16% among 390,000
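A549 ARE-Fluc cells in 5% FBS OPTI-MEM, 5000 cells/well, rested 2 h then exposed to compounds in concentration-response for 18-24 h at 37 °C. Viability by CellTiter-Fluor fluorescence (Ex 405/Em 525) after 30 min; luciferase luminescence (BugLite, 15 min, RT) read afterwards.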
Nrf2 activator = qHTS of Nrf2 Activators. Potency, µM (titrated, usually from 46.1 µM), most hits filed as activators. AID 624171, 2012. hit rate 0.31% among 410,000. AREc32 ARE-luciferase reporter (MCF7-derived line), luminescence, 24 h; also: nearly all actives have a fitted effect of over 65% in size
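Cells of the AREc32 ARE-luciferase line are plated in OPTI-MEM containing 5% FBS and left overnight at 37 deg C. Compounds are pinned in, incubation continues 24 hr, and firefly luciferase signal is then measured.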
Nrf2 block = Nrf2 qHTS screen for inhibitors | A549 ARE-Fluc reporter, luciferase luminescence, 18-24 h | Potency, µM (highest dose often 46 µM), usual class: inhibitors | hit rate 2.1% among 360,000; also: nearly all actives have a fitted effect of over 60% in size
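Quantitative HTS in A549 cells stably bearing an antioxidant response element-firefly luciferase construct. Inhibition of Nrf2-driven transcription was scored by luminescence after 18-24 h of compound exposure at 37 °C.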
ATXN2 expr inh = Primary qHTS for Inhibitors of ATXN expression. HEK-293 ATXN2-luciferase reporter, luminescence, 24 h. hit rate 0.72% among 360,000. AID 1745845, 2022. Potency, µM (highest dose often 57 µM), usual class: inhibitors; also: nearly all actives have a fitted effect of over 55% in size
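ATXN2-luciferase reporter cells (luciferase flanked by upstream and downstream ATXN2 gene portions) were treated 24 h at 37 °C with compounds at up to 57 uM. SteadyGlo luminescence gave expression; GF-AFC fluorescence gave viability.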
Numbers stand for hits; 0 = inactive; ? = inconclusive; - = not tested or not shown; [ ] = dose if it differs, or a comment. Calls follow the shape of the dose curve; as a rule, active = well fitted curve in the direction sought with a large enough effect; inconclusive = small, poorly fitted or top-dose-only effect, or another doubt; inactive = no such curve, though single readings can be large; an effect the other way counts as inactive or inconclusive.

SMILES	S2 tox	A549 viability	Nrf2 activator	Nrf2 block	ATXN2 expr inh
Fc1ccc2nncc(SCc3ccccc3Cl)c2c1	0	0	5.62µM	0	0
CCC(CC)NC(=O)CSc1nnc(-c2ccc(OC)cc2)n1C(C)C	0	0	0	0	0
O=C(Nc1cccc(F)c1)c1ccc(S(=O)(=O)NCC2CCCO2)cc1 (stereo not drawn)	0	0	0	21µM	0
COc1ccccc1CNc1ncnc2cc(Cl)ccc12	0	0	0	?	0
C=C1CCN([C@@H](CC(C)C)C(=O)NCCCc2ccccc2)S(=O)(=O)c2ccccc21	0	0	0	0	0
CC(=O)C1=C(c2ccc(Cl)c(Cl)c2)N(C(C)=O)n2c(nnc2-c2ccccc2)S1	-	0	0	-	-
CCOc1ccc(N(C)S(=O)(=O)c2ccc3[nH]cc(C(=O)NCC(OC)OC)c(=O)c3c2)cc1	-	0	0	0	-
O=C(NCCc1ccccc1F)c1ccc2c(c1)OCCO2	?	0	0	?	0.56µM
Cn1nc(-c2ccc(C(=O)Nc3ccc(F)cc3)cc2)c2ccccc2c1=O	0	0	0	18µM	?
Cc1ccc(S(=O)(=O)SC/C=C/CSS(=O)(=O)c2ccc(C)cc2)cc1	?	0	0	12µM	?
CC(=O)c1ccc(N2CCN(C(=O)CCCc3nc4ccccc4s3)CC2)cc1	0	0	0	15µM	0
CC1CCCCN1S(=O)(=O)c1ccc(C(=O)Nc2nnc(-c3ccco3)o2)cc1 (stereo not drawn)	0	?	0	21µM	?
COc1ccc(C(=O)c2c(C(F)(F)F)oc3c2C(=O)c2ccccc2C3=O)cc1	22µM	7.3µM	0	-	32µM
COc1ccc(OC)c(NC(=O)c2ccc(CSc3nnc(C)s3)cc2)c1	0	0	0	26µM	0[11.3 µM]
NS(=O)(=O)c1cccc(NC(=O)c2cccc(-c3ccc(O)cc3)c2)c1	0	0	0	0	0
COc1cc(C=NNc2ccccc2)ccc1OC(=O)c1ccccc1	?	-	0	-	-
Cc1cccc(-c2n[nH]c(=S)n2/N=C/C=C/c2ccco2)c1	?	0	2.51µM	0	-
COc1ccc(S(=O)(=O)Nc2ccc(O)c3ccccc23)cc1	20µM	0	0	0	?
Cc1ccc(S(=O)(=O)CCSc2n[nH]c(=O)n2-c2ccccc2)cc1	?	0	?	?	0
N/C(=N\OC(=O)/C=C/c1ccc(Br)cc1)c1ccccn1	0	?	0	?	0
COc1ccc(-c2nc(NC(=O)Cn3ccc(C(F)(F)F)n3)sc2C)cc1	0	?	0	21µM	0
O=C(Nc1ccc2c(c1)CCCN2C(=O)c1cccs1)c1cccc(C(F)(F)F)c1	35µM	0	0	-	?
Cc1ccc(S(=O)(=O)/N=C(\N)Nc2nc(C)c3ccc(C)cc3n2)cc1	0	0[1.84 µM]	0	8.2µM	0
COc1ccc(OC)c(-c2nc(C(=O)NCC3CCCO3)cc3c2[nH]c2ccccc23)c1 (stereo not drawn)	0	0	0	?	0
O=c1c2ccccc2nc(SCc2ccccc2)n1Cc1ccco1	0	0	0	0	0
SMILES	S2 tox	A549 viability	Nrf2 activator	Nrf2 block	ATXN2 expr inh
Cc1csc2ncnc(NCCc3ccccn3)c12	0	0	0	0	0
COc1ccc(NC(=S)N(CCc2c(C)[nH]c3ccc(C)cc23)Cc2cccnc2)cc1	?	?	0	21µM	?
CC1CCN(c2oc(Cc3cccc4ccccc34)nc2C#N)CC1	0	0	0	0	0
COC(=O)C1=C(C)NC(C)=C(C(=O)OC)C1c1ccc(OC(=O)c2oc3ccccc3c2C)c(OC)c1	0	0	0	0	-
COc1ccccc1NC(=O)Cn1c(C)cc(=O)c2cccc(OC)c21	?	0	0	12µM	0
CC(=O)Nc1ccc(S(=O)(=O)N(Cc2ccccc2)Cc2ccccc2)cc1	-	0	0	0	-
O=C(Nc1ccc(Cl)cc1)N1CCN(c2ccccc2)CC1	0	0	0	0	0
COc1cccc(/C=C2\SC(=S)N(CCCC(=O)Nc3ccc(C(=O)O)cc3)C2=O)c1	0	0	0	0	0
CCOC(=O)C1CCCN(C(=O)c2ccc3c(c2)sc2nc(-c4cccc(OC)c4)cn23)C1 (stereo not drawn)	-	0	0	16µM	-
CCC(C)n1nccc1NC(=O)C(C)OC(=O)c1cc2ccccc2[nH]1 (stereo not drawn)	0	0	0	?	0
CC(C)c1ccc(S(=O)(=O)N2CCN(C(=O)C3=COCCO3)CC2)cc1	0	0	0	0	0
